HCMV inh – blocks human cytomegalovirus replication; HFF cells, HCMV-luciferase reporter, 72 h; hits give low values; 410,000 compounds, 4.5% hits; activity change, negative = inhibition, % at 57.5 µM; AID 1259415; in the data active means activity change below about -60%; inconclusive means no clear call, values can overlap the other calls; inactive means above about -39%
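HFF cells seeded 16 h at 37C, treated with compounds, infected with luciferase-reporter HCMV at MOI 1 PFU/cell; luciferase read at 72 h post infection, normalized to buffer-only and Salinomycin controls.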
Vaccinia Venus – vaccinia inhibition (Venus reporter); Vaccinia virus Venus reporter expression, fluorescence; Potency, µM (top dose mostly 36.5 µM), without a hit: top-dose activity change, negative = inhibition, usual class: inhibitors; 330,000 compounds, 0.46% hits; AID 720580; calls by dose curve; tested in A549 cells; further: potency means the concentration at half of the fitted maximal effect; nearly all actives have a fitted effect of over 30% in size
HCV inh – inhibitors of hepatitis C virus infection; Potency, µM (highest dose often 41.8 µM), for the others: top-dose activity change, negative = inhibition, usual class: inhibitors; Huh7.5.1 HCVcc-Cre infection, luciferase reporter, 44 h; 340,000 compounds, 3.4% hits; further: potency means the concentration at half of the fitted maximal effect
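Reporter virus HCVcc-Cre (~0.5 moi) infects cells exposed to compound; seeding density 1,000 cells/well with 4 h settling beforehand. Luminescence, 15 sec read, taken 44 h post-infection following a 15 min RT substrate incubation.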
Vaccinia mCherry – vaccinia inhibition (mCherry reporter) | Vaccinia virus mCherry reporter infection, fluorescence | Potency, µM (top dose mostly 36.5 µM), for inactives: top-dose activity change, negative = inhibition, hits mostly inhibitors | 310,000 compounds, 0.63% hits | AID 720579; calls by dose curve; tested in A549 cells; further: potency means the concentration at half of the fitted maximal effect; nearly all actives have a fitted effect of over 35% in size
FBPA Giardia inh – Giardia lamblia aldolase inhibition; A8B2U2; purified Giardia FBPA; Potency, µM (series often up to 59.6 µM), without a hit: at the highest dose activity, negative = inhibition, hits mostly inhibitors; 290,000 compounds, 0.71% hits; further: potency means the concentration at half of the fitted maximal effect; nearly all actives have a fitted effect of over 55% in size
Target sequence (A8B2U2 whole entry, looked up): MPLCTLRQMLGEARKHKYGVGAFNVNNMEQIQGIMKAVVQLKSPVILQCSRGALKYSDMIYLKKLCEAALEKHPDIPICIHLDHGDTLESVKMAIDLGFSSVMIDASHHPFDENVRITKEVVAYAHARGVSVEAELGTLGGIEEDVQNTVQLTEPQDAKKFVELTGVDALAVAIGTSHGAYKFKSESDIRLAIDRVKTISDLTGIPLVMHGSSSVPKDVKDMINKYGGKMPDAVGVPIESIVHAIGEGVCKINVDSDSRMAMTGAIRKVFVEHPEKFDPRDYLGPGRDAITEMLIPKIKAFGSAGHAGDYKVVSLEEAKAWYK
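Giardia FBPA (40 nM reagent) was preincubated 10 min at RT with compound (up to 57.5 uM final), then substrate plus GAPDH/TPI/NAD/arsenate coupling system with diaphorase/resazurin was added; resorufin fluorescence (525/598 nm) was read after 20 min.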
FMDV antiviral – blocks foot and mouth disease virus; FMDV antiviral cell-based qHTS; 410,000 compounds, 1.2% hits; AID 1159524; Potency, µM (series often up to 57.9 µM), without a hit: at the top dose activity change, negative = inhibition, hits mostly inhibitors; calls by dose curve; tested in HEK293T cells; further: read-out not given here; potency means the concentration at half of the fitted maximal effect; nearly all actives have a fitted effect of over 45% in size
The depositor's hits bear a star; i = inactive; ? = inconclusive; / = not tested or not shown; ! = not active in a repeat; [ ] = another dose, or the depositor's remark. Hits are enriched below; roughly 7.5% of the tested compounds scored in any of these assays. Unless noted, the call rests on the fitted dose curve; in most records, active means well fitted curve in the direction sought with a large enough effect; inconclusive means small, poorly fitted or top-dose-only effect, or another doubt; inactive means no such curve, though single readings can be large; an effect the other way counts as inactive or inconclusive. On the % scale 0 is the no-effect control and ±100 the full control effect.

SMILES | HCMV inh | Vaccinia Venus | HCV inh | Vaccinia mCherry | FBPA Giardia inh | FMDV antiviral
CCOC(=O)c1sc2nc(C)nc(SCC(=O)N(CC)C3CCS(=O)(=O)C3)c2c1C (stereo not given) | -72.9* | / | -8.7% | / | -1.2% | ?
C=CCn1c(SCC(=O)Nc2ccccc2F)nc2ccccc2c1=O | ? | / | -0.5% | / | 10.9% | -20.0%
CCOC(=O)c1oc2ccc(S(=O)(=O)n3nc(-c4ccc(OC)cc4)cc3N)cc2c1C | -67.2* | ? | -5.1% | ? | 5.8% | ?
O=C(CSc1ccc2c(c1)OCCO2)Nc1ccc(Cl)cn1 | -86.1* | / | -21.6% | / | -2.9% | -2.8%
O=C(NCCCN1CCCC1=O)c1ccc(NS(=O)(=O)c2ccc(F)cc2)cc1 | -11.3 | / | 13.4% | / | / | -5.6%
O=S(=O)(NC(=NCc1ccccc1)c1ccccc1)c1ccccc1 | ? | -2.5% | 0.3% | -21.0% | 11.6% | 0.0%
Cc1ccc(Cl)cc1N1CCN(C(=O)C2CCN(Cc3nc(-c4cccc(Cl)c4)oc3C)CC2)CC1 | -0.5 | ? | / | -21.1% | / | -10.1%
Cn1c(CNc2ccccn2)c(C#N)c2ccccc21 | 13.9 | / | 11.2µM* | / | -3.6% | 0.0%
COc1ccc(CC(=O)OCC(=O)c2ccc(S(=O)(=O)N3CCCCC3)cc2)cc1 | 7.8 | / | -5.9% | / | / | -19.8%
CC1CCN(c2ccc(NC(=O)C3CCCN3S(=O)(=O)c3ccc(F)cc3)cc2)CC1 (stereo not given) | -37.9 | / | ? | / | / | ?
C=CCn1c(=S)[nH]c2ccc(Br)cc2c1=O | -60.7* | -15.6% | 10.6% | -2.5% | -22.0% | -19.8%
CCOc1ccccc1CNc1nc2nc(C)c(CC(=O)OC)c(=O)n2[nH]1 | 11.9 | -14.4% | / | -19.3% | / | 5.9%
CN=c1c([N+](=O)[O-])nn(-c2ccc3c(c2)OCCO3)n1O | ? | ? | ? | 12.6µM* | -13.6% | 6.1%
CCN(C(=O)CCNC(=O)Cn1cnc2ccccc2c1=O)c1ccccc1F | -0.8 | -7.1% | 10.7% | -3.5% | -0.3% | 14.7%
Nc1c(C(=O)Nc2ccccc2)sc2nc3c(c(-c4ccco4)c12)CCC3 | -31.8 | -24.1% | 10µM* | ? | 0.7% | ?
Oc1ccc(N=Nc2ccc3c(c2)OCCO3)c2cccnc12 | -98.4* | ? | ? | ? | -5.4% | ?
COc1ccc(/C=C/C(=O)N2CCN(c3ccccc3)CC2)cc1S(=O)(=O)N1CCOCC1 | ? | -21.6% | 31.6µM* | -24.4% | 1.2% | 14.1µM*
N#Cc1ccc(OCC(=O)NNC(=S)NC2CCCCC2)cc1 | 9.4 | / | 3.8% | / | / | -6.2%
COc1ccccc1C(CNC(=O)CNC(=O)c1ccc(Cl)c(Cl)c1)N1CCCC1 (stereo not given) | 1.0 | -4.9% | ? | i | / | -14.2%
CC(C)c1cccc(-c2nc3c(Nc4ccccc4)nccc3[nH]2)c1 | -17.3 | / | / | / | / | /
CCCCn1c(-c2ccc(C(C)(C)C)cc2)nc2cc3[nH]c(=O)c(C(C)C)nc3cc21 | 12.0 | ? | -12.6% | 10µM* | -13.6% | 35.5µM*
CC[n+]1c(/C=C/c2c[nH]c3ccccc23)ccc2cc(C)ccc21 | -99.0* | i | 4.47µM* | i | -10.0% | 12.6µM*
Cn1nnnc1SCc1nc2scc(-c3ccccc3)c2c(=O)[nH]1 | 12.3 | / | -29.8% | / | -8.3% | ?
Cc1c(NC(=O)CN2C(=O)NC(C)(c3ccccc3Cl)C2=O)c(=O)n(-c2ccccc2)n1C (stereo not given) | / | -6.1% | 5.9% | -9.4% | 3.8% | 1.7%
Nc1ccc2nc(-c3ccc(N)c(Cl)c3)[nH]c2c1 | 4.7 | -20.4% | ? | -18.7%[1.46 µM] | -20.7% | 7.2%
SMILES | HCMV inh | Vaccinia Venus | HCV inh | Vaccinia mCherry | FBPA Giardia inh | FMDV antiviral
CCOC(=O)C1CCN(c2ncnc3c2c(-c2ccccc2)cn3-c2ccccc2)CC1 | -38.2 | -10.5% | 10µM* | i | -2.7% | -29.4%
Cc1cc(-c2ccccc2)nc(N/N=C/c2ccc(O)cc2)n1 | -15.6 | -24.4% | 11.2µM* | 8.91µM* | / | -26.9%
Cc1c(NC(=O)CN2C(=O)NC3(CCCC3)C2=O)c(=O)n(-c2ccccc2)n1C | -100.9* | -14.5% | -3.0% | i | 4.7% | 10.7%
Cc1c(CN2CCN(CC(C)C)C(CCO)C2)[nH]c2ccc(Cl)cc12 (stereo not given) | 17.2 | -10.8% | -25.4% | -12.5% | 1.2% | -8.5%
Cc1cc(Cl)ccc1NC(=O)Cn1nc(C)c2c(C)n(-c3ccccc3)nc2c1=O | -8.0 | -12.9% | / | -15.0% | / | -18.3%
CCOC(=O)c1ccc(NC(=O)CC(C)n2nc(C)cc2C)cc1 (stereo not given) | -12.2 | -5.4% | / | -12.2% | / | -14.0%
COCCOc1ccc(C(F)(F)F)cc1NC(=O)COC(=O)Cc1c[nH]c2ccccc12 | 13.1 | / | -25.3% | / | / | -13.4%
CCOC(=O)c1cc2[nH]c3ccccc3c2[n+](-c2ccc([N+](=O)[O-])cc2)c1C | -13.5 | -9.3% | -8.9% | -21.8% | -5.2% | -24.9%
O=C(CN1CCN(c2ccccc2)CC1)Nc1cccc([N+](=O)[O-])c1 | -16.5 | -14.0% | 6.2% | -18.0% | -0.8% | -5.6%
CCN(C(=O)C1CCCN(c2ncnc3c2nc2n3CCCCC2)C1)c1cccc(Cl)c1 (stereo not given) | -86.7*! | -19.9% | -6.3% | -25.4% | 1.5% | ?
Cc1ccc2[nH]c(-c3ccc(Cl)cc3)c(C#N)c2c1 | 33.6 | / | / | / | / | /
CCOC(=O)c1nnn2c1nc(N1CCCCC1)c1ccccc12 | -19.0 | -4.4% | -26.6% | i | 0.9% | -12.2%
O=C1C=CC(=O)N1CCNc1ncc(C(F)(F)F)cc1Cl | -95.5* | -28.4% | ? | ? | -17.5% | 31.6µM*
NC(c1csc(NC(=O)Nc2cccc(Cl)c2)n1)c1ccccc1Cl (stereo not given) | -75.8* | -15.5% | / | 13.3% | / | -13.1%
C=CCN(c1ccccc1Cl)S(=O)(=O)c1cccc(C(=O)NCCc2ccc(OC)cc2)c1 | -65.1* | ? | ? | ? | 0.7% | -28.2%
COc1cccc(/C=C(/C(=O)OCC(=O)NCC2CCCO2)c2ccccc2)c1 (stereo not given) | -32.1 | -8.0% | -14.7% | -11.8% | -12.0% | -5.2%
CCN(CC)CCNC(=O)c1cnn(-c2ncc3c(n2)-c2ccc(OC)cc2CC3)c1C | / | -13.0% | / | -22.0% | / | -17.7%
COc1ccc(OC)c(NC(=O)c2sc3nc4c(cc3c2N)CCCCCC4)c1 | -5.7 | -9.1% | / | -23.8% | / | -14.8%
C#CCn1c(=NC(=O)c2cccs2)sc2cccc(OCC)c21 | -67.1* | ? | ? | ? | -2.0% | -20.8%
CC(O)[C@H]1CNCCN1CC1(c2ccccc2)CC1 (stereo not given in full) | 12.7 | -10.0% | 20.9% | i | / | -7.8%
CCc1ccc2nc(SCC(=O)N3CCCCC3)c(C#N)cc2c1 | 0.6 | 2.1% | ? | -8.4% | / | 4.8%

High-throughput results (PubChem BioAssay)
